ChEMBL document CHEMBL3988442, “University of Dundee, Small-Polar-MMV Screening Library” (2021)
Hit rate of the full screen: of about 69,000 compounds, about 950 (1.4%) showed an effect of 50% or more. What follows is part of a selection rich in strong results, with near analogues and random picks from the rest.

system: Mycobacterium tuberculosis; experiment: Cornell M. t heat shock assay; assay type: functional, organism-based; set-up: dose or concentration left out as unconfirmed; also: in the data most compounds retested in dose-response had high values

| SMILES | Percent Effect |
| --- | --- |
| Cc1cnc(N2CCC3(CCN(Cc4csc(C)n4)C3=O)C2)nc1.O=C(O)C(F)(F)F (configuration not stated) | -3.389% |
| O=C(O)C(F)(F)F.O=C(O)C(F)(F)F.c1ccc(N2CC[C@H](OCC3CC3)[C@@H]2Cc2cccnc2)nc1 | 14.43% |
| CC(C)N(C)Cc1cncc2c1CCN(CC1CC1)C2.Cl.Cl.Cl | 9.593% |
| Clc1ccc(Cc2nc(CNCCn3cccn3)cs2)cc1 | 102.1% |
| COCCN1CCc2cc(C(=O)NC(C)C)c(NCC3CC3)nc2CC1.O=C(O)C(F)(F)F.O=C(O)C(F)(F)F | -25.1% |
| CCN1CCN(C(=O)Cn2nc(C(F)(F)F)c(Br)c2C2CC2)CC1 | -4.049% |
| Cc1ccc(CNCc2cccc3cn[nH]c23)c(OC2CCOC2)c1 (configuration not stated) | 3.326% |
| N#Cc1ccc(N2CCC3(CCC(=O)N3Cc3cccnc3)CC2)nc1.O=C(O)C(F)(F)F.O=C(O)C(F)(F)F | 16.15% |
| CC(C)=CCN1C(=O)[C@H]2CC[C@@H]1CN(c1ncccn1)C2 | -39.45% |
| COCCO[C@@H]1CCN(C(=O)c2ccc(C)o2)[C@@H]1Cc1cccnc1.O=C(O)C(F)(F)F | 104.5% |
| CCc1ncnc2c1CCN(Cc1ccc3c(c1)OCO3)CC2.O=C(O)C(F)(F)F | -11.62% |
| CCc1onc(C)c1C(=O)N1CCN(c2ncc3c(n2)CCOC3)CC1.Cl | -10.25% |
| O=C(CN1CCN(c2ccc3nncn3n2)CC1)NC1CCCCC1 | 57.46% |
| c1csc(N2CCCN(Cc3noc(C4CC4)n3)CC2)n1 | -6.96% |
| CCc1nc(CNCC2CCCN2c2cccnn2)cs1 (configuration not stated) | 0.6291% |
| CCCn1cc(NC(=O)c2cccc(CN3CC[C@H](O)C3)c2)nn1 | 18.76% |
| COc1cccc([C@H]2CN(C(C)=O)[C@@H]3CCN(Cc4ccsc4)C[C@H]23)c1.Cl | -8.302% |
| O=C(c1cccnc1SCc1ccccc1)N1CC[C@@H](O)C1 | 7.782% |
| CC1CCCN(c2ncc(-c3ccccc3F)c(-c3nccn3C)n2)C1 (configuration not stated) | 84.22% |
| Cc1cnn(CC(C)NCc2csc(-c3ncccn3)n2)c1 (configuration not stated) | 10.59% |
| CCc1noc(CN2CCN(C(=O)c3ccccn3)CC2)n1 | 7.072% |
| CC(C)(C)c1n[nH]cc1CNCC1CCN(CC(F)(F)F)C1.Cl (configuration not stated) | -7.348% |
| Cc1csc(CN2CC[C@H]3C[C@H](c4nc(C)no4)O[C@@H]3C2)n1.O=C(O)C(F)(F)F | -42.3% |

| SMILES | Percent Effect |
| --- | --- |
| Cc1cccc(CN2CC[C@@H]3[C@@H]2CCN3Cc2cccs2)n1.O=C(O)C(F)(F)F.O=C(O)C(F)(F)F | -14.73% |
| CN1CC[C@@H]2OC[C@H](C(=O)N(C)Cc3ccccn3)C[C@@H]2C1.O=C(O)C(F)(F)F.O=C(O)C(F)(F)F | 42.17% |
| COCCO[C@@H]1CCN(C(=O)c2ccc(C)o2)[C@@H]1Cc1cnn(C)c1 | 11.53% |
| CN1CCC(c2nc3ccc(-c4ccccc4)cn3n2)CC1.O=C(O)C(F)(F)F | -24.93% |
| Cc1nc(CNCC2CCCN2c2cccnn2)oc1C (configuration not stated) | -4.447% |
| Cc1cc(NCCSc2nccn2C)n2ncnc2n1 | -35.12% |
| O=C(CCCNC(=O)C1CCCO1)Nc1ccc(Cl)cc1 (configuration not stated) | -4.15% |
| CN(Cc1cccnc1)C1CC2(CCN(Cc3cccnc3)CC2)C1.O=C(O)C(F)(F)F.O=C(O)C(F)(F)F.O=C(O)C(F)(F)F | -1.954% |
| Cn1nc(CN2CCCCC2)c2c1CN(C(=O)c1cccc(C#N)c1)C2.O=C(O)C(F)(F)F | -14.41% |
| CCOC1COC2(CCN(Cc3cccnc3OC)CC2)C1.O=C(O)C(F)(F)F.O=C(O)C(F)(F)F (configuration not stated) | 16.61% |
| CC(=O)N1CCN(Cc2nccs2)CC2(CC(=O)N(C)C2)C1.O=C(O)C(F)(F)F (configuration not stated) | -21.46% |
| Clc1ccccc1CCN1CCN(c2ccc3nncn3n2)CC1 | 33.42% |
| CC(=O)N1N=C(c2ccccc2)OC1C(=O)NCCc1ccc(Cl)cc1 (configuration not stated) | 7.805% |
| CN1C[C@H](O)C[C@H]1c1nc(-c2ccc(OC(F)(F)F)cc2)no1 | -7.267% |
| O=C(CN1CCCC(c2ccn[nH]2)C1)Nc1nncs1 (configuration not stated) | 98.23% |
| CC(C)(C)C(=O)N1C[C@H](c2ccsc2)[C@H]2CN(C3CCCCC3)CC[C@H]21.Cl | 6.818% |
| O=C(CC1CC1)N[C@@H]1CN(Cc2ccoc2)C[C@@H]2CCCO[C@@H]21 | -3.487% |
| O=C(CC1CC1)N1C[C@@H]2CCN(c3cnccn3)C[C@@H]2C1.O=C(O)C(F)(F)F | -16.38% |
| O=C(C1=CCCC1)N1CCC2(CC1)CC(Oc1cccnc1)CO2.O=C(O)C(F)(F)F (configuration not stated) | -14.4% |
| Cn1cccc1CN1CCc2c(nc(-c3ccccn3)[nH]c2=O)C1 | 73.71% |
| O=C([C@H]1CCCO1)N1CCc2ncnc(NC3CC3)c2CC1 | 65.17% |
| O=C(C[C@@H]1COC[C@H]2CN(CC3CC3)C[C@@H]12)NCc1cccnc1.O=C(O)C(F)(F)F.O=C(O)C(F)(F)F | 9.594% |
| COc1cc(N2CCC3(CCN(Cc4nccs4)CC3)C2)ncn1.O=C(O)C(F)(F)F | 24.13% |

| SMILES | Percent Effect |
| --- | --- |
| CNC(=O)C1(C)CN(Cc2cn(C)c3ccc(F)cc23)CCO1 (configuration not stated) | 39.76% |
| Cc1ccc(CNC2CCCc3c2cnn3Cc2ccccc2)s1.Cl (configuration not stated) | 52.93% |
| Cc1noc(NC(=O)c2ccc(F)cc2)n1 | 105.9% |
| Cc1nnsc1CN1C[C@H]2CC[C@@H]1CN(Cc1ccccn1)C2 | -2.005% |
| Cl.O=C(C1CC1)N1CCOC2(CCNCC2)C1 | 27.3% |
| O=C(CN1CCCS1(=O)=O)Nc1ccc(OC(F)F)cc1 | -14.39% |
| CN(C)S(=O)(=O)N1CC[C@]2(C[C@@H](Oc3cccnc3)CO2)C1.O=C(O)C(F)(F)F | -11.53% |
| O=c1cc(CN2CCCC2)nc2n1CCCN(CC1CCOCC1)C2 | -14.03% |
| CCCN1C[C@H]2CC[C@@H]1CN(Cc1cccc(-n3cccn3)c1)C2 | -1.729% |
| CCN(CC)CCn1c(=O)oc2ccccc21.Cl | 76.75% |
| Cc1cc(NCCCNS(C)(=O)=O)nc2ccccc12 | -11.41% |
| COCCNc1ncc(-c2cccc(F)c2)c(-c2nccn2C)n1 | -4.341% |
| CC(C)OCc1ncn2c1CN(Cc1ccc(F)cc1)CCC2.O=C(O)C(F)(F)F | -13.8% |
| CN(C)[C@@H]1CCN(C(=O)Cc2ccc(F)cc2)[C@H]1Cc1cnn(C)c1.O=C(O)C(F)(F)F | 10.95% |
| CC(NCCCN1CCCC1=O)c1ccc(F)cc1N(C)C (configuration not stated) | 87.91% |
| CN(C)S(=O)(=O)N1CC[C@]2(C[C@@H](Oc3ncccc3F)CO2)C1.O=C(O)C(F)(F)F | 7.547% |
| Cc1nc2c(c(NCc3ccc(-c4ccccn4)s3)n1)CCNCC2 | -21.22% |
| Cl.Cn1cc(CN2CCN(CC3(c4ccccc4)CC3)CC2)cn1 | -7.6% |
| CCCC(O)CN1CCC(=O)N(Cc2ccccc2)Cc2ccccc21 (configuration not stated) | 5.738% |
| O=C1NCCN1CCNc1cc(-c2ccncc2)nc2ccnn12 | -39.13% |
| CCc1ccc2c(C3CN(C(C)=O)C3)ncn2c1 | -5.457% |
| O=C(O)c1ccc(SCC(=O)c2ccccc2)nc1 | 25.44% |
| CC(C)Nc1nc(N2CCCC2)nc2c1CN(C)CC2 | 4.665% |

| SMILES | Percent Effect |
| --- | --- |
| CNC(=O)CN1CCC2(CCCN(CC3CCOC3)C2)CC1.O=C(O)C(F)(F)F.O=C(O)C(F)(F)F (configuration not stated) | 3.829% |
| COCCN1CCOCC12CCN(C(=O)c1cccnc1)CC2.O=C(O)C(F)(F)F | -43.19% |
| O=C(CCNc1ncc2c(n1)CCN2c1ccccc1)N1CCCC1 | 58.85% |
| COCCN1CCOCC2(C1)CN(C(=O)c1conc1C)CCO2.O=C(O)C(F)(F)F (configuration not stated) | 15.5% |
| Oc1cc(C2CCCCN2Cc2ccsc2)nc(-c2ccncc2)n1 (configuration not stated) | -9.132% |
| N#CC1=C(N)Nn2c(nnc2-c2ccccc2Br)S1 | -17.22% |
| COc1cccc(CC2CCCN2Cc2nccn2C)c1 (configuration not stated) | 0.2214% |
| CC(C)c1ccc(CN2C(=O)C3(CCNCC3)Nc3ccccc32)cc1 | 76.57% |
| Cc1cc(C)cc(CNC(c2ccccc2)c2nccn2C)c1 (configuration not stated) | 112.3% |
| CCN1CCOCC12CCN(C(=O)Cc1ccccc1)CC2.O=C(O)C(F)(F)F | -16.25% |
| O=C(NCc1cnc2n1CCN(CC1CC1)C2)C1CC1.O=C(O)C(F)(F)F | -32.01% |
| CC(C)CC(NC(=O)c1ccco1)c1nc2cccnc2n1C (configuration not stated) | -10.38% |
| CN(C)C(=O)COC[C@]12COC[C@H]1CN(C1CCCC1)C2.O=C(O)C(F)(F)F | 33.3% |
| CC(C)[C@H](N)CC(=O)Nc1nc(-c2cnc(N3CCOCC3)nc2)cs1.Cl | -24.08% |
| Cl.N[C@@H](Cc1ccccc1)c1nnc(S(=O)(=O)Cc2cccc(Cl)c2)o1 | -4.264% |
| CC(Cn1cccn1)NCc1csc(-c2ccccc2)n1 (configuration not stated) | 29.32% |
| CCc1cnc(N2CCC3(CC2)CN(c2cccnc2)C(=O)CO3)nc1.O=C(O)C(F)(F)F | -15.98% |
| N#CCCN(CCC#N)C(=O)c1ccc(OCC2CC2)cc1 | 94.69% |
| CN(C)C(=O)CN1C(=O)CCC12CCN(Cc1ccsc1)CC2.O=C(O)C(F)(F)F | -0.1041% |
| CN(C)[C@@H]1CN(Cc2ccc(O)cc2)C[C@H]1c1cn(C)c2ccccc12.Cl | 10.72% |
| Cc1nnc(NC(=O)CN2CCCC(c3ccn[nH]3)C2)s1 (configuration not stated) | 101.7% |
| CCn1ncc(-c2cc(C(F)(F)F)nc(N3CCC(N)CC3)n2)c1C | 23.29% |
| O=c1[nH]c(-c2ccccn2)nc2c1CCN(Cc1cccc(O)c1)C2 | 53.42% |
